Data: PubChem BioAssay (NCATS)
Results filed as inconclusive are left out. Calls of active or inactive are those of the source. Unless noted, the call rests on the fitted dose curve; in most records, active means well fitted curve in the direction sought with a large enough effect; inconclusive means small, poorly fitted or top-dose-only effect, or another doubt; inactive means no such curve, though single readings can be large; an effect the other way counts as inactive or inconclusive.

How the values were obtained:
[1] = target: Lysosomal acid glucosylceramidase (Homo sapiens) (UniProt P04062); experiment: Glucocerebrosidase-p2 (AID 348; in the data active means potency below about 10 µM; further: potency means the concentration at half of the fitted maximal effect); settings: purified GBA, blue fluorogenic substrate, 40 min
How it was run: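 Normal human glucocerebrosidase (0.2 nM) with blue fluorogenic substrate (80 uM final) in citrate/phosphate pH 5.9 with 10mM sodium taurocholate, 0.01% tween-20; 40 min RT, NaOH/glycine stop; fluorescence Ex 365/Em 440; AC50 from a titration from 0.6 nM upwards.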

[2] = target: Cytochrome P450 1A2 (Homo sapiens) (UniProt P05177); experiment: p450-cyp1a2 (AID 410; calls by dose curve; further: potency means the concentration at half of the fitted maximal effect)
How it was run: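 Read-out is luminescence from luciferin produced by CYP1A2 demethylation of Luciferin-ME (100uM, at Km). Detection reagent stopped the 60 min NADPH-dependent reaction; signals were normalized to 57 uM furafylline.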

[3] = target: Glucocorticoid receptor (Homo sapiens) (UniProt P04150); experiment: GR-GFP Redistribution (AID 450;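 active means compounds whose dose series gives a full or clear partial fitted curve of increased nuclear translocation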; further: potency means the concentration at half of the fitted maximal effect); settings: U2OS GR-GFP nuclear translocation, laser cytometry, 2 h
[4] = target: Glucocorticoid receptor (Homo sapiens) (UniProt P04150); experiment: GR-EFC Redistribution (AID 451; calls by dose curve; further: potency means the concentration at half of the fitted maximal effect); settings: CHO-K1 GR-EFC translocation, beta-gal luminescence, 2 h
How it was run: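 Translocation of GR-ED fusion to nuclear EA restores b-gal, read by luminescence after 1 h room-temperature detection. Engineered CHO-K1 biosensor cells, 1,000/well, exposed 2 h at 37 C to titrations up to 46 uM final.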

[5] = target: 3',5'-cyclic-AMP phosphodiesterase 4B (Homo sapiens) (UniProt Q07343); experiment: qHTS Assay for Inhibitors of PDE-IV (AID 607; active means well fitted activation curve with a large enough effect in the main read-out, with a control signal flat, not every such curve was filed as active; further: % of control where 0% means no effect)
How it was run: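 Cell-based read-out of cAMP via a modified cyclic nucleotide-gated channel and membrane potential dye (535/590 nm) in HEK293 cells expressing PDE4 endogenously. Compounds tested up to 22.9 uM final; 100 uM RO 20-1724 reference.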

[6] = target: Cytochrome P450 3A4 (Homo sapiens) (UniProt P08684); experiment: qHTS Assay for Activators of Cytochrome P450 3A4 (AID 885); further: nearly all actives have a fitted effect of over 65% in size
How it was run: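 Luminescent readout of luciferin formed from 25 uM Luciferin-PPXE (KM level) by 20 nM CYP3A4 in 200 mM KPO4, with 60 min NADPH-driven reaction at room temperature after 10 min compound exposure. Ketoconazole (57 uM) defined 100% inhibition.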

[7] = qHTS Assay for Identification of Small Molecule Agonists for Hypoxia Response Element Signaling Pathway (AID 914; active means well fitted activation curve with a large enough effect in the signal ratio, with a control signal flat, not every such curve was filed as active; the % refers to the signal ratio; further: potency means the concentration at half of the fitted maximal effect; on activation: % of control where 0% means no effect); settings: ME-180 HRE-bla reporter, beta-lactamase ratio, CoCl2, 17 h; activation: stronger effect = higher value
How it was run: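 Read-out: CCF4 FRET ratio of 460nm to 530nm emission (excitation 405nm) after 2.5 hours at room temperature, taken from HRE-bla ME-180 cells that had been exposed to compound and EC50 CoCl2 for 17 hours.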

[8] = qHTS Assay for Lipid Storage Modulators (AID 1519; calls by dose curve); settings: Drosophila S3 cells, BODIPY lipid droplet/cell ratio, laser cytometry, cells loaded with oleic acid; for activity change, negative = inhibition: at 57.5 µM (top of the series)
How it was run: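 Cells seeded at 5,000 per well were treated with compounds over a concentration series and loaded with oleic acid (400 uM, as added). Lipid droplet fluorescence (488 nm excitation, 500-530 nm channel) was read by laser-scanning cytometry and normalized to 20 uM Triacsin C.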

[9] = target: Dual specificity protein kinase CLK4 (Homo sapiens) (UniProt Q9HAZ1); experiment: qHTS Assay for Inhibitors of CDC-like Kinase 4 (Kinase-Glo Assay) (AID 1770); further: nearly all actives have a fitted effect of over 65% in size; further: potency means the concentration at half of the fitted maximal effect
How it was run: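 Recombinant human Clk4 (25 nM) phosphorylated RS repeat peptide (100 uM) with 1 uM ATP in Tris pH 7.5/MgCl2/EGTA/DTT/Triton buffer for 4.5 h at room temperature. Residual ATP was quantified by Kinase-Glo luciferase luminescence.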

[10] = target: Dual specificity protein kinase CLK4 (Homo sapiens) (UniProt Q9HAZ1); experiment: qHTS Assay for Inhibitors of CDC-like Kinase 4 (ADP-Glo Assay) (AID 1771); further: nearly all actives have a fitted effect of over 70% in size; further: potency means the concentration at half of the fitted maximal effect
How it was run: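 In this ADP-Glo format, 1 uM ATP and 100 uM RS peptide served as substrates for 25 nM Clk4 in Mg2+/EGTA/DTT/Triton buffer; reactions ran 1 hr at room temperature before luminescent ADP quantification.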

[11] = target: Dual specificity protein kinase CLK4 (Homo sapiens) (UniProt Q9HAZ1); experiment: qHTS Assay for Inhibitors of CDC-like Kinase 4 (ADP-FP Assay) (AID 1795); further: on the % scale 0 is the no-effect control and ±100 the full control effect; nearly all actives have a fitted effect of over 60% in size
How it was run: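 Recombinant human Clk4 (6.25 nM) phosphorylated RS repeat peptide (100 uM) with 1 uM ATP in Tris pH 7.5/MgCl2/EGTA/DTT/Triton buffer for one hour. ADP was quantified by Transcreener competitive fluorescence polarization against an ADP calibration curve.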

[12] = target: Ubiquitin carboxyl-terminal hydrolase 1 (Homo sapiens) (UniProt O94782); experiment: Inhibitors of USP1/UAF1: Pilot qHTS (AID 504865);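 further: rhodamine fluorescence freed from ubiquitin-rhodamine substrate followed over time; top concentration of the series differs between compounds; on the % scale 0 is the no-effect control and ±100 the full control effect; nearly all actives have a fitted effect of over 35% in size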
How it was run: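 USP1/UAF1 complex (1nM) preincubated with compound 15 min at room temperature, then Ub-Rho substrate (150nM final) added. Fluorescence read kinetically at 480/540 nm, 6 reads every 60 seconds. Buffer: 50mM HEPES pH 7.8, 0.5mM EDTA, 0.1 mg/ml BSA, 1mM TCEP, 0.01% Tween-20.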

[13] = Counterscreen qHTS for small molecule stabilizers of the endoplasmic reticulum resident proteome: GLuc-NoTag assay (AID 1508627); further: potency means the concentration at half of the fitted maximal effect;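 on activity change, negative = inhibition: SH-SY5Y cells given compound then 100 nM thapsigargin to empty ER calcium; 0% = thapsigargin alone and -100% = DMSO vehicle control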
How it was run: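 Counterscreen line: SH-SY5Y-GLuc-NoTag cells, treated with compound 19 hr before a 4 hr, 100 nM thapsigargin calcium depletion. Secreted Gaussia luciferase in the medium was measured by luminescence after coelenterazine was added (0.07x final), with cells unlysed.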

[14] = target: Mitogen-activated protein kinase 10 (Mus musculus) (UniProt Q61831); experiment: JNK3 AlphaScreen Assay (AID 530; active means well fitted curve in either direction with a large enough effect, not every such curve was filed as active;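 further: kinase came from lysate of stimulated human HepG2 cells; signal reports phosphorylation of biotinylated GST-cJun 1-79 at Ser73 with 10 µM ATP; on the % scale 0 is the no-effect control and ±100 the full control effect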)
How it was run: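 Kinase buffer: 20 mM Tris-HCl pH 7.6, 10 mM MgCl2, 1 mM DTT, 0.1 mM Na3VO4, 0.01% Tween-20; ATP 10 uM. Substrate biotin-GST-cJun(1-79), enzyme from activated HepG2 lysates. Detection by Ser73 phospho-antibody AlphaScreen.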

[15] = NFAT Signaling Pathway (AID 444; active means well fitted curve in either direction with a large enough effect, not every such curve was filed as active;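 further: carbachol stimulus at about its EC50 of 1 µM final; on the % scale 0 is the no-effect control and ±100 the full control effect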); settings: Jurkat NFAT-bla M1, carbachol, beta-lactamase ratio, 5 h; at 7.69 µM (top of the series) unless noted
How it was run: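 Read-out: CCF4 FRET ratio (460 nm/530 nm) after 1 h RT dye loading, used for %activity and AC50 from titration series. Cells: Jurkat NFAT-β-lactamase/M1 line, treated with compound plus 1 uM carbachol for 5 h, 37 °C.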

[16] = AP1 Signaling Pathway (AID 357; active means well fitted curve in either direction with a large enough effect, not every such curve was filed as active; further: on the % scale 0 is the no-effect control and ±100 the full control effect); settings: ME-180 AP-1-bla reporter, EGF-induced, beta-lactamase ratio, 5 h; at 7.69 µM (top of the series) unless noted
How it was run: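 Titration-series screen for positive or negative modulators of EC50 EGF-induced signaling in ME-180 cells carrying an AP-1-driven beta-lactamase reporter. After 5 hours at 37 degrees Celsius, CCF4 460nm/530nm emission ratio gave %Activity; AC50 values derived.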

[17] = Stat Signaling Pathway (AID 446; active means well fitted curve in either direction with a large enough effect, not every such curve was filed as active;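 further: ME-180 cervical cancer cells given 40 pM IL-6 alongside compound; SIE-controlled beta-lactamase reporter measured as 460/530 nm FRET emission ratio; on the % scale 0 is the no-effect control and ±100 the full control effect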); settings: ME-180 (cervical carcinoma) SIE beta-lactamase reporter, IL-6 stimulated, 5 h; at 7.69 µM (top of the series) unless noted
How it was run: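 FRET read-out (405 nm excitation, 460/530 nm emission) of a beta-lactamase reporter under a STAT-inducible element in ME-180 cervical carcinoma cells. Cells with compound receive 40 pM IL-6 for 5 h. Values are normalised to AC90 stimulation and AC90 JAK-inhibitor controls.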

[18] = Confirmatory qHTS for small molecule stabilizers of the endoplasmic reticulum resident proteome: Secreted ER Calcium Modulated Protein (SERCaMP) assay (AID 1508628); further: potency means the concentration at half of the fitted maximal effect; nearly all actives have a fitted effect of over 40% in size
How it was run: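 GLuc-SERCaMP-expressing SH-SY5Y cells, pretreated 16 h with compound, are challenged with thapsigargin to empty ER calcium stores; after 4 h, coelenterazine is added directly to the medium and luminescence is imaged.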

[19] = Cell Viability qHTS for small molecule stabilizers of the endoplasmic reticulum resident proteome (AID 1508629); settings: cell viability counter-screen, 100 nM thapsigargin for final 4 h
[20] = measured here: cell count channel max response
[21] = measured here: lipid channel max response

Glucocorticoid receptor (Homo sapiens), sequence (P04150 whole entry, looked up, the tested form may be a part): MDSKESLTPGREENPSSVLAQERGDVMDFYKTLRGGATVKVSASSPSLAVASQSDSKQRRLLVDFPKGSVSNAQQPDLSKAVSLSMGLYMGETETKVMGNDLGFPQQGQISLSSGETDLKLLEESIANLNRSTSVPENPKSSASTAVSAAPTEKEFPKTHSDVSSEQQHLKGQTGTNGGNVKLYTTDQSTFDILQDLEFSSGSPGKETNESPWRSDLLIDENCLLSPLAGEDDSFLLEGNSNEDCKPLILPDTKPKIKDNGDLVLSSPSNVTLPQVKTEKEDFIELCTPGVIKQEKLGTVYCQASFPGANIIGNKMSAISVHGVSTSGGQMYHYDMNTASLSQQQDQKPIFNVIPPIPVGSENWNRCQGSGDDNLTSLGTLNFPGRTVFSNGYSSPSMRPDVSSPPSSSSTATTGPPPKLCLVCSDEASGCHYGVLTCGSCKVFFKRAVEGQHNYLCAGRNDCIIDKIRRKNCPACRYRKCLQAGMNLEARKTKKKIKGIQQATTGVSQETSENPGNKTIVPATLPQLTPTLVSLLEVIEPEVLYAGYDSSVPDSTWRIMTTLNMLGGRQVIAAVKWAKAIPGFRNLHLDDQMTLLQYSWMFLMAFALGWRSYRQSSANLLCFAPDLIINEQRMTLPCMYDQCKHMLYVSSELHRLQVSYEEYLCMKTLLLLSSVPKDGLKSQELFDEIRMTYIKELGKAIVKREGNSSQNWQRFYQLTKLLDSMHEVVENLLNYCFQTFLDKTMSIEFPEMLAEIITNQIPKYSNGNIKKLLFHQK
Cytochrome P450 1A2 (Homo sapiens), sequence (P05177 whole entry, looked up): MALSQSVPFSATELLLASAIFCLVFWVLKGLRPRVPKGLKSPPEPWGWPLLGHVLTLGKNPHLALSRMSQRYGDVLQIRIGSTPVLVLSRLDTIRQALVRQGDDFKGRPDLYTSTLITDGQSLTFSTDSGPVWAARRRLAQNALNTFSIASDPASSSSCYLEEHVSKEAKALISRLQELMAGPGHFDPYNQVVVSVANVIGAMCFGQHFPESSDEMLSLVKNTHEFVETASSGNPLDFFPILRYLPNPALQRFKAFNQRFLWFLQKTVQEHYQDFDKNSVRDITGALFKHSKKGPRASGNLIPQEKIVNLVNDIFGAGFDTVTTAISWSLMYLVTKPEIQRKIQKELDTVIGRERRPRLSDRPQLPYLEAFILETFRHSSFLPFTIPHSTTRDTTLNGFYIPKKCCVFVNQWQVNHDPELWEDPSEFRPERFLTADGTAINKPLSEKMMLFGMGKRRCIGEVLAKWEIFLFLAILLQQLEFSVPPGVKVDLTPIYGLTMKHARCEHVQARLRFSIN
Ubiquitin carboxyl-terminal hydrolase 1 (Homo sapiens), sequence (O94782 whole entry, looked up): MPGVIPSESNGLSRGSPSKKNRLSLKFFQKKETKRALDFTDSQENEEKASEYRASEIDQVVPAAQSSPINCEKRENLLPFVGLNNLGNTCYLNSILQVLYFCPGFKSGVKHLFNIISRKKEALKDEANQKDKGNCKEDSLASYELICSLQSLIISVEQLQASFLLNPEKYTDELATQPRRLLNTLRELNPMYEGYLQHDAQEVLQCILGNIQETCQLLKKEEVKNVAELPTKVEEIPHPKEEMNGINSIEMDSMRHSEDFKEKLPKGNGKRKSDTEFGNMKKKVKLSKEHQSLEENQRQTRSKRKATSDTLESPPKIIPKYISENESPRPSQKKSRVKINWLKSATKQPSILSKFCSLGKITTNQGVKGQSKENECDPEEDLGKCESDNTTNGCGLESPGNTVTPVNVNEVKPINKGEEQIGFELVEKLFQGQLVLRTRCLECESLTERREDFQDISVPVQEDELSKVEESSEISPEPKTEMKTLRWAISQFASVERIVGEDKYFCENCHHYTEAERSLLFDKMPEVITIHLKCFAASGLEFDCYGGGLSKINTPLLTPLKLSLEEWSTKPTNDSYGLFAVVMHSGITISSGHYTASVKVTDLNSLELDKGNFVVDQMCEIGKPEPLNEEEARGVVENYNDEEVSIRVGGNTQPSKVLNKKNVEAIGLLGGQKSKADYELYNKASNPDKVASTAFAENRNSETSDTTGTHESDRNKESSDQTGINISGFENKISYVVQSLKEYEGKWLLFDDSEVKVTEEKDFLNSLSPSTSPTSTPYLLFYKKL
Cytochrome P450 3A4 (Homo sapiens), sequence (P08684 whole entry, looked up): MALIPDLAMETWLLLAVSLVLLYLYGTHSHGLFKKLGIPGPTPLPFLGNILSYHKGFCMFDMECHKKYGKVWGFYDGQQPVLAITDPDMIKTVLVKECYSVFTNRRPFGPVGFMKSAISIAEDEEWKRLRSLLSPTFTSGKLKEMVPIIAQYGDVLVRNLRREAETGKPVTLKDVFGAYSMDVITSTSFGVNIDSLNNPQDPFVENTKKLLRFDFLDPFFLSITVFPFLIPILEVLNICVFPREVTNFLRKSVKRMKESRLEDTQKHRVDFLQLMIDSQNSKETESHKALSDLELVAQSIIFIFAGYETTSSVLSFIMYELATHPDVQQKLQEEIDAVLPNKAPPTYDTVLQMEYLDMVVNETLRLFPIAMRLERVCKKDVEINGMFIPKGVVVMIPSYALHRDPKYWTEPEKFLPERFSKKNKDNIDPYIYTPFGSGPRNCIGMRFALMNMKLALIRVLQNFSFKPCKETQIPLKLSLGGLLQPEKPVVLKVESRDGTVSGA
3',5'-cyclic-AMP phosphodiesterase 4B (Homo sapiens), sequence (Q07343 whole entry, looked up): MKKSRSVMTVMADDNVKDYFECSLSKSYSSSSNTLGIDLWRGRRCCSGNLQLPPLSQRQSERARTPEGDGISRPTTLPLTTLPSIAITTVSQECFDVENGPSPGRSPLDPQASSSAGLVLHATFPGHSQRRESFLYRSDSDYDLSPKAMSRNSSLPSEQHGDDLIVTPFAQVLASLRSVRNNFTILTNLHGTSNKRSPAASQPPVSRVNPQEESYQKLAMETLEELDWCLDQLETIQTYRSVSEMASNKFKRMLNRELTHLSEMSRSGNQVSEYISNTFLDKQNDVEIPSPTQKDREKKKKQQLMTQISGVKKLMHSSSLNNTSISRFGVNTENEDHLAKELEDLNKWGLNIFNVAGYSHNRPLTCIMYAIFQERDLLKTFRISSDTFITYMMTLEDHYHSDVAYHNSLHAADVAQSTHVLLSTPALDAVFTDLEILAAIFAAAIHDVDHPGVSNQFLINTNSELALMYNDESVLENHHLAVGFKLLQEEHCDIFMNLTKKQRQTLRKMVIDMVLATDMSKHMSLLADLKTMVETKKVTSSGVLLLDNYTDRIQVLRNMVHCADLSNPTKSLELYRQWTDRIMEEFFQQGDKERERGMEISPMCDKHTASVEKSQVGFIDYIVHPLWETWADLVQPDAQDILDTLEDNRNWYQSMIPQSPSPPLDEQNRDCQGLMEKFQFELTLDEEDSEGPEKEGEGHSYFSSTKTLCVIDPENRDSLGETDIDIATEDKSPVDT
Lysosomal acid glucosylceramidase (Homo sapiens), sequence (P04062 whole entry, looked up): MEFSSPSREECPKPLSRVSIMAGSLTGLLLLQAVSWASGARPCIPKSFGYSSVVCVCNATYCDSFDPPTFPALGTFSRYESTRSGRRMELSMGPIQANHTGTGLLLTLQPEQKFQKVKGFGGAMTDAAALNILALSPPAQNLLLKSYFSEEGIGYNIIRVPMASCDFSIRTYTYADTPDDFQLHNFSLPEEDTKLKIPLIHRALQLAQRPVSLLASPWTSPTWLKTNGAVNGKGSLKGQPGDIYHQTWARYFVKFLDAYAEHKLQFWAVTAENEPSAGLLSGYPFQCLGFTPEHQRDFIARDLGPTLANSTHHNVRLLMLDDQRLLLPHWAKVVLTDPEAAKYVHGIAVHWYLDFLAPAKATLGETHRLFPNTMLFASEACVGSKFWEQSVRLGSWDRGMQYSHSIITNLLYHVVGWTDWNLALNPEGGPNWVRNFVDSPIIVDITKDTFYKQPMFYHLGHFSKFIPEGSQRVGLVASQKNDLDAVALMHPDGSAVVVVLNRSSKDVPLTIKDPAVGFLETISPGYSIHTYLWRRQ
Dual specificity protein kinase CLK4 (Homo sapiens), sequence (Q9HAZ1 whole entry, looked up): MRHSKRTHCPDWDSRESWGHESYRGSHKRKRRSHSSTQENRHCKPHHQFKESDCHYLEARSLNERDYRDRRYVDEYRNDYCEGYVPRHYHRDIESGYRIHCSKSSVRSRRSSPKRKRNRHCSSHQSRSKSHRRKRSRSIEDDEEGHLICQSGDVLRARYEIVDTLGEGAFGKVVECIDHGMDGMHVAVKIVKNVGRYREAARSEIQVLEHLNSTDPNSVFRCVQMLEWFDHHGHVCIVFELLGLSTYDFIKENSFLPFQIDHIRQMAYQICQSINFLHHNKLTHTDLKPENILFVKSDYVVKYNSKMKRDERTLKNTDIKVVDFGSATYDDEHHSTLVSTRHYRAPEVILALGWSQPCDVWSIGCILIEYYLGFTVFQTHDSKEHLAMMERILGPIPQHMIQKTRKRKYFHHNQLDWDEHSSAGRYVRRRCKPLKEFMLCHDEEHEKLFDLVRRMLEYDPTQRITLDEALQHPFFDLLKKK

COc1cccc(Cn2c(=O)c(-c3ccccc3)nc3cnc(N4CCNCC4)nc32)c1
inactive: Potency [1] > 11.4 µM | Potency [3] > 9.22 µM | Potency [4] > 46 µM | Potency [5] | Potency [6] | activity change, negative = inhibition [8] 4.45% | Potency [9] | Potency [10] | Potency [11] | Potency [12] | Potency [13]
11.2%: max response [8, 21]
active: Potency [2] 3.16 µM | Potency [7] 3.16 µM
8.56%: max response [8, 20]

O=c1c(-c2cc(F)cc(F)c2)nc2cnc(N3CCNCC3)nc2n1-c1ccccc1
4.03%: max response [8, 21]
active: Potency [9] 15.8 µM | Potency [10] 22.4 µM
3.1%: max response [8, 20]
inactive: Potency [1] > 11.4 µM | Potency [3] > 9.22 µM | Potency [4] > 46 µM | outcome [14] | Potency [5] | activity change, negative = inhibition [8] 4.01% | Potency [12] | Potency [13]

CN1CCN(c2ncnc3ccc(-c4ccccc4Cl)cc23)CC1
10.9%: max response [8, 20]
active: Potency [2] 1.58 µM | Potency [9] 25.1 µM | Potency [10] 28.2 µM
-1.45%: max response [8, 21]
inactive: Potency [1] > 11.4 µM | activity change, negative = inhibition [15] -23.1% | Potency [3] > 46 µM | Potency [4] > 46 µM | outcome [14] | Potency [6] | activity change, negative = inhibition [8] -1.72% | Potency [12] | Potency [13]

COc1cccc(Cn2c(=O)c(C)nc3cnc(N4CCNCC4)nc32)c1
inactive: activity change, negative = inhibition [16] 4.85% | activity change, negative = inhibition [15] -10.9% | activity, negative = inhibition [17] -3.45% | Potency [3] > 9.22 µM | Potency [4] > 46 µM | outcome [14] | Potency [5]
active: Potency [13] 28.2 µM | Potency [18] 35.5 µM

CN1CCN(c2ncncc2-c2ccccc2C(F)(F)F)CC1
25.9%: max response [8, 20]
29.8%: max response [8, 21]
inactive: Potency [1] > 11.4 µM | activity change, negative = inhibition [16] 1.62% | activity, negative = inhibition [17] 0.819% | Potency [3] > 46 µM | Potency [4] > 46 µM | outcome [14] | Potency [5] | Potency [6] | activation [7] 5.49% | activity change, negative = inhibition [8] 6.69% | Potency [11] | Potency [12] | Potency [13] | max response [19] 18.7%
active: Potency [2] 31.6 µM

Cn1c(=O)c(CCc2ccccc2)nc2cnc(OCc3ccccc3)nc21
13.9%: max response [8, 20]
inactive: activity change, negative = inhibition [16] -26% | activity change, negative = inhibition [15] -3.3% | activity, negative = inhibition [17] -13% | Potency [3] > 9.22 µM | Potency [4] > 46 µM | outcome [14] | Potency [5] | activity change, negative = inhibition [8] 2.86% | Potency [9] | Potency [10] | Potency [11] | Potency [13] | max response [19] -14.7%
15.4%: max response [8, 21]

Cc1nc2cnc(N3CCNCC3)nc2n(CCc2ccccc2)c1=O
active: Potency [18] 31.6 µM
inactive: Potency [1] > 11.4 µM | activity change, negative = inhibition [16] -1.97% | activity change, negative = inhibition [15] -13.2% | activity, negative = inhibition [17] -13.8% | Potency [3] > 9.22 µM | Potency [4] > 46 µM | outcome [14] | Potency [5] | Potency [10] | Potency [11] | Potency [12] | Potency [13]
